Compounds with a hit are over-represented: about 3.7% of the library has one in this group of screens.
Smad3 inh = inhibitors of human Smad3 transcription factor binding; P84022; TR-FRET Smad3/Dy647-FoxH1 peptide binding, europium anti-His; inhibition, % at 25 µM; 0.29% of 88,000 active; AID 630;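 active = compounds that reduce the energy-transfer binding signal between the protein and its labelled peptide by more than half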;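 note: 0% = Smad3 plus labelled peptide maximal FRET and 100% = peptide-only background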
Target sequence (P84022 whole entry, looked up): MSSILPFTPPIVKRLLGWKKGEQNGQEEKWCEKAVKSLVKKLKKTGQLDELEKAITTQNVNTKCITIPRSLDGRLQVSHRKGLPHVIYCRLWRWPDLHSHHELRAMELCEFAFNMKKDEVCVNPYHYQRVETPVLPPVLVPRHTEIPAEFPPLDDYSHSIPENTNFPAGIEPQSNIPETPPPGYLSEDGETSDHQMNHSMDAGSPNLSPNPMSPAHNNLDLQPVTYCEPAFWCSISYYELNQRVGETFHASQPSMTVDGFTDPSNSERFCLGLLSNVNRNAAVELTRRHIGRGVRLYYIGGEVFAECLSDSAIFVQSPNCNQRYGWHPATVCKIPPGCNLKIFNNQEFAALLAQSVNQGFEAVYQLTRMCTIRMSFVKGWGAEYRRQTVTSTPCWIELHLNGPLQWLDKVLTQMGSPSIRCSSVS
ERa SRC1 pot = ER-alpha (human) coactivator binding potentiation | TR-FRET ERalpha-LBD/SRC-Cy5 coactivator binding, 2 h; 100 = basal binding, no effect | P03372 | 1.3% of 86,000 active | coactivator binding (% of control), % at 25.6 µM | AID 639; in the data active = activity above about 200%;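 note: binding measured in presence of low estradiol as agonist stimulus; 0% = peptide alone without receptor and 100% = receptor with peptide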
ERb SRC1 inh = blocks coactivator binding to human estrogen receptor beta; Q92731; TR-FRET ER-beta LBD / SRC1-Cy5 peptide binding; receptor agonist-loaded with 1 µM estradiol; inhibition, % at 25.6 µM; 1.3% of 86,000 active; AID 633;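 active = compounds whose percent inhibition of the receptor-coactivator binding signal exceeds about 50% in the single-dose screen, limit read from the data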;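 note: 0% = receptor plus peptide wells without compound and 100% = peptide-only wells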
ERa coact inh = ER-alpha (human) coactivator binding inhibition | P03372 | TR-FRET ER-alpha LBD / SRC-1 peptide, estradiol-bound | inhibition, % at 25.6 µM | 1.7% of 86,000 active; in the data active = inhibition above about 50%;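 note: 0% = receptor plus peptide control and 100% = peptide only without receptor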
An asterisk follows results filed as active; [ ] = remark or other dose.

How did O=C(Nc1cccc(C(F)(F)F)c1)c1cccnc1N1CCN(c2ccccc2)CC1 do in these assays?
Smad3 inh: -1.0; ERa SRC1 pot: 94.5; ERb SRC1 inh: -0.4; ERa coact inh: 4.8

What do the screens show for `O=C(O)CCNCC(=O)O`?
Smad3 inh: -1.1

What do the screens show for `CC(C)c1ccccc1NC(=O)c1cccc(NC(=O)c2ccccc2)c1`?
Smad3 inh: 27.9; ERa SRC1 pot: 116.3; ERb SRC1 inh: 5.0; ERa coact inh: 5.4

What do the screens show for `c1ccc(-c2nnc(N3CCN(c4ccccn4)CC3)c3ccccc23)cc1`?
Smad3 inh: -3.1; ERa SRC1 pot: 113.1; ERb SRC1 inh: -5.6; ERa coact inh: -2.6

What do the screens show for `CCSc1nnc(NC(=O)c2ccc(Br)s2)s1`?
Smad3 inh: 18.7; ERa SRC1 pot: 396.0*[fluorescence artefact?]; ERb SRC1 inh: 28.4; ERa coact inh: 8.1

What do the screens show for `CCc1nc(SCC(=O)NCCc2ccccc2)c2oc3ccccc3c2n1`?
Smad3 inh: 6.8; ERa SRC1 pot: 98.6; ERb SRC1 inh: 24.0; ERa coact inh: 41.9

How did O=C(Nc1nc2ccccc2[nH]1)C1CC(=O)N(c2ccc3c(c2)OCCO3)C1 (stereo unspecified) do in these assays?
Smad3 inh: -8.4; ERa SRC1 pot: 52.8; ERb SRC1 inh: 43.2; ERa coact inh: 67.7*[fluorescence artefact?]

Results for COc1ccc2ccccc2c1/C=C/C(=O)c1ccccc1 ?
Smad3 inh: -17.8

How did COC(=O)c1ccc(Cn2cnc3c(sc4nc(N5CCOCC5)c5c(c43)CCCC5)c2=O)o1 do in these assays?
Smad3 inh: -5.4; ERa SRC1 pot: 202.6*; ERb SRC1 inh: 36.1; ERa coact inh: 10.4

What do the screens show for `CN(CC(=O)O)Cc1oc(CO)cc(=O)c1O`?
Smad3 inh: 15.4

Results for N#Cc1nc(-c2ccc(OCc3ccc(Cl)cc3)cc2)oc1N1CCC(C(N)=O)CC1 ?
Smad3 inh: -16.4; ERa SRC1 pot: 102.6; ERb SRC1 inh: 47.0; ERa coact inh: 60.6*[fluorescence artefact?]

Results for O=C(Nc1cnn(Cc2ccc(Cl)cc2Cl)c1)c1cc(-c2cccs2)on1 ?
Smad3 inh: -3.1; ERa SRC1 pot: 157.4; ERb SRC1 inh: 22.8; ERa coact inh: 51.2*[fluorescence artefact?]

What do the screens show for `CSc1ccccc1NC(=O)CSc1nnnn1-c1ccccc1SC`?
Smad3 inh: 2.3; ERa SRC1 pot: 115.9; ERb SRC1 inh: -0.9; ERa coact inh: -7.2

What do the screens show for `COc1cc2c(cc1OC)CN(Cc1nc3ccsc3c(=O)[nH]1)CC2`?
Smad3 inh: 9.5; ERa SRC1 pot: 59.0; ERb SRC1 inh: 48.8; ERa coact inh: 53.0*[fluorescence artefact?]

How did CCC(=O)c1ccc(OC(=O)c2ccc(Br)o2)cc1 do in these assays?
Smad3 inh: -0.3; ERa SRC1 pot: 124.0; ERb SRC1 inh: -1.1; ERa coact inh: 3.1

What do the screens show for `O=C(CSc1nc2scc(-c3ccco3)c2c(=O)n1-c1ccccc1)NCC1CCCO1` (stereo unspecified)?
Smad3 inh: -2.5; ERa SRC1 pot: 142.9; ERb SRC1 inh: 54.8*; ERa coact inh: 62.1*

How did NCCCc1c(-c2ccccc2)nc(N)[nH]c1=O do in these assays?
Smad3 inh: -17.5

Results for Oc1ccc(-c2cn3c(n2)SCC3)cc1O ?
Smad3 inh: 19.1; ERa SRC1 pot: 20.1; ERb SRC1 inh: 94.1*[fluorescence artefact?]; ERa coact inh: 74.8*[fluorescence artefact?]

How did COC(=O)c1ccc2c(=O)n(CCCCCC(=O)NCc3ccccc3)c(=O)[nH]c2c1 do in these assays?
Smad3 inh: 2.3; ERa SRC1 pot: 72.3; ERb SRC1 inh: 52.4*[fluorescence artefact?]; ERa coact inh: 84.7*[fluorescence artefact?]

How did O=C(O)c1cccc(N2CCCC2)c1 do in these assays?
Smad3 inh: -1.7; ERa SRC1 pot: 103.5; ERb SRC1 inh: -2.4; ERa coact inh: 1.4

Results for Cc1cccc(NC(=O)c2c(O)c3cccc4c3n(c2=O)CC4)c1 ?
Smad3 inh: 26.1; ERa SRC1 pot: 216.6*[fluorescence artefact?]; ERb SRC1 inh: 28.0; ERa coact inh: 34.1

What do the screens show for `CCN(CC)C1=CC(=O)OC12CCCCC2`?
Smad3 inh: 7.4; ERa SRC1 pot: 72.5; ERb SRC1 inh: 61.5*; ERa coact inh: -37.0

How did O=C(CON1C(=O)c2ccccc2C1=O)c1ccccc1 do in these assays?
Smad3 inh: 10.7

How did O=C(Cc1sc(-c2ccccc2Cl)nc1-c1ccccc1)Nc1ccccc1 do in these assays?
Smad3 inh: -71.6; ERa SRC1 pot: 234.7*[fluorescence artefact?]; ERb SRC1 inh: -3.7; ERa coact inh: 9.4

Results for OC[C@H]1O[C@@H](O)[C@H](N=Cc2ccc3c(c2)OCO3)[C@@H](O)[C@@H]1O ?
Smad3 inh: -19.4

How did CCc1cccc2c(C(=O)Cn3nnc(-c4ccc(OC)c(OC)c4)n3)c[nH]c12 do in these assays?
Smad3 inh: 8.9; ERa SRC1 pot: 103.4; ERb SRC1 inh: 26.9; ERa coact inh: 61.5*

What do the screens show for `c1cncc(-c2nc(-c3ccco3)cs2)c1`?
Smad3 inh: 1.7; ERa SRC1 pot: 83.5; ERb SRC1 inh: 60.4*[fluorescence artefact?]; ERa coact inh: 5.2

What do the screens show for `Cc1ccc(NC(=O)Cn2cnc3c(=O)n(C)c(=O)n(C)c32)c(C)c1`?
Smad3 inh: 2.1; ERa SRC1 pot: 114.1; ERb SRC1 inh: -7.9; ERa coact inh: -8.9

What do the screens show for `CC1=C(C(=O)Nc2ccccc2)C(c2sccc2C)n2nnnc2N1` (stereo unspecified)?
Smad3 inh: -24.3; ERa SRC1 pot: 90.8; ERb SRC1 inh: 1.7; ERa coact inh: 3.0

Results for Cn1c(CSc2nc3ccccc3s2)nc2ccccc21 ?
Smad3 inh: 1.8; ERa SRC1 pot: 282.2*[fluorescence artefact?]; ERb SRC1 inh: 6.9; ERa coact inh: 4.2

What do the screens show for `Cc1c(C(=O)OCC(C)C)[nH]c2c1C(=O)CC(c1ccco1)C2` (stereo unspecified)?
Smad3 inh: 15.3; ERa SRC1 pot: 95.5; ERb SRC1 inh: 35.5; ERa coact inh: 38.4

How did Cc1c(-n2c(CN3C(=O)c4ccccc4C3=O)nc3ccccc3c2=O)c(=O)n(-c2ccccc2)n1C do in these assays?
Smad3 inh: -6.0; ERa SRC1 pot: 109.5; ERb SRC1 inh: 1.9; ERa coact inh: -5.8

How did COc1ccc2nc(Nc3nc(C)c(CCC(C)C)c(=O)[nH]3)nc(C)c2c1 do in these assays?
Smad3 inh: -17.9; ERa SRC1 pot: 116.1; ERb SRC1 inh: 15.8; ERa coact inh: 10.5

What do the screens show for `Clc1ccc(OCc2nn3c(-c4ccco4)nnc3s2)c(Cl)c1`?
Smad3 inh: 17.8; ERa SRC1 pot: 173.1; ERb SRC1 inh: 49.9; ERa coact inh: 66.2*[fluorescence artefact?]

How did CC(C)(C)OC(=O)N1CCC(c2cc(=O)n3[nH]c(-c4ccc(Cl)cc4)cc3n2)CC1 do in these assays?
Smad3 inh: -28.5; ERa SRC1 pot: 251.0*[fluorescence artefact?]; ERb SRC1 inh: 11.4; ERa coact inh: 30.6

Results for CN1CCN(c2ccc(NC(=O)COc3ccccc3Cl)cc2)CC1 ?
Smad3 inh: 2.8; ERa SRC1 pot: 27.6; ERb SRC1 inh: 71.8*[fluorescence artefact?]; ERa coact inh: 56.6*[fluorescence artefact?]

Assay outcomes as filed in PubChem BioAssay.
